# Screens as filed in PubChem.
# FLuc counter = counter-screen for miR-21 project: firefly luciferase inhibitors or activators; purified FLuc, Km substrates, luminescence inhibition; Potency, µM (series often up to 57.5 µM), inactives show at the top dose activity change, negative = inhibition, actives largely listed as inhibitors; 360,000 compounds, 6.9% hits; AID 588342;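 further: plate controls were vehicle for no effect and reference inhibitor for full effect; nearly all actives have a fitted effect of over 55% in size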
# Target sequence (P08659 whole entry, looked up): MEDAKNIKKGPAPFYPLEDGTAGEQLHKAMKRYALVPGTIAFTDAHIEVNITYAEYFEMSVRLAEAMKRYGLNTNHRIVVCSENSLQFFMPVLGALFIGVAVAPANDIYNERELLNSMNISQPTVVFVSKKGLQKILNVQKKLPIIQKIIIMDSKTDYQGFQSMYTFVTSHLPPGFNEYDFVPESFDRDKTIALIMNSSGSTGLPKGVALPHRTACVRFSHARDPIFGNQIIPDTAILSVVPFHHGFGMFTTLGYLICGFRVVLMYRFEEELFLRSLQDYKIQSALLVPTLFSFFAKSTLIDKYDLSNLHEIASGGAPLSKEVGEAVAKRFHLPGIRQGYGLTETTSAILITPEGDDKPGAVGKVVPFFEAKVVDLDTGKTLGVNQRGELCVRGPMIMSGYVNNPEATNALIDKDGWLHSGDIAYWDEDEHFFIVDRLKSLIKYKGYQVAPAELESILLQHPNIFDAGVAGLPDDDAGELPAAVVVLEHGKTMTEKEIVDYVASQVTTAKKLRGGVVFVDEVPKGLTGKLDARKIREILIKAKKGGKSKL
#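 Purified P. pyralis luciferase (10nM final) with 10uM D-luciferin and 10uM ATP (Km levels) in 50mM Tris acetate pH 7.5, 10mM Mg acetate, 0.01% Tween-20, 0.05% BSA; qHTS 6-point titration, ~60 µM downward; luminescence read.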
# NPC1 promoter act = activates the NPC1 promoter; Huh7 NPC1 promoter luciferase reporter, 24 h; Potency, µM (highest dose often 9.22 µM), inactives show at the highest dose activation, actives largely listed as activators; 320,000 compounds, 2.4% hits; AID 485313; further: % of control where 0% means no effect; nearly all actives have a fitted effect of over 60% in size
#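 Stably transfected Huh7 (NPC1 promoter→luciferase), 1500 cells/well in Opti-MEM + 10% FBS, 2 h settle, then compound 24 h at 37 °C. Luminescence after 10 min with Amplite reagent.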
# SMN2 splice enh = increases expression of the SMN2 splice variant; HEK293 SMN2-luciferase splicing reporter, luminescence, 30-36 h; Potency, µM (series often up to 46.1 µM), for the others: at the top dose activity change, positive = activation, actives largely listed as activators; 210,000 compounds, 2.8% hits; further: % of control where 0% means no effect; nearly all actives have a fitted effect of over 55% in size
#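 qHTS luciferase splicing reporter: luminescence rises when SMN2 exon 7 is included in transfected HEK293 cells. Compound exposure lasted 30-36 h at 37C, with 4.5 mM final sodium butyrate as control, followed by a ONE-Glo read.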
# Rab9 promoter act = activators of Rab9 promoter | Huh7 Rab9 promoter-luciferase reporter, luminescence, 24 h | Potency, µM (series often up to 9.22 µM), for the others: at the top dose activation, negative = inhibition, most hits filed as activators | 320,000 compounds, 2.8% hits | AID 485297; further: % of control where 0% means no effect; nearly all actives have a fitted effect of over 60% in size
#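 Measured in stably transfected Huh7 cells bearing a Rab9 promoter–luciferase construct: 24 h compound treatment at 37 °C, followed by luminescence detection.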
# ELG1 genotox = genotoxicity induction in ELG1-luciferase HEK293T cells; Potency, µM (highest dose often 46 µM), for the others: at the highest dose activity change, positive = activation, actives largely listed as activators; HEK293T ELG1-luciferase reporter, luminescence, 16 h; 330,000 compounds, 1.3% hits; further: % of control where 0% means no effect; nearly all actives have a fitted effect of over 60% in size
#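 ELG1-luciferase HEK293T cells, 2,000/well; compound pinned in; 16 hr, 37 °C, 5% CO2; ONE-Glo, 30 min RT; luminescence on CCD imager.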
# Numbers without * were called inactive; ? = inconclusive; / = no result shown; [ ] = dose if it differs, or a comment. This is a sample that favours compounds with a hit; in the whole collection about 7.5% have one here. The call rests on the fitted dose curve; in most records, active means well fitted curve in the direction sought with a large enough effect; inconclusive means small, poorly fitted or top-dose-only effect, or another doubt; inactive means no such curve, though single readings can be large; an effect the other way counts as inactive or inconclusive. Potency means the concentration at half of the fitted maximal effect.
SMILES,FLuc counter,NPC1 promoter act,SMN2 splice enh,Rab9 promoter act,ELG1 genotox
CCC1CCCCN1CCCNC(=O)c1ccc2c(c1)c(C)c(C)n2CC (configuration not stated),2%,1%,/,2%,-2%
CN1CCCN(C(=O)c2cc3c(s2)CCCC3)CC1,4%,3%,/,14%,12%
O=C(N/N=C/C=C/c1ccccc1)c1cccs1,15µM*,?,?,1.8µM*,9%
O=C(NCc1ccc(F)cc1)c1cc(-c2ccco2)on1,1%,2%,20µM*,14%,1%
COc1cc(-c2nc(-c3cccc(Cl)c3)c(-c3ccccc3)[nH]2)cc(OC)c1OC,6%,/,9%,/,/
Cc1cc(C)c2nc(Nc3nc(-c4ccccc4)cc(=O)[nH]3)nc(C)c2c1,1.7µM*,9%,/,1%,4%
O=C(N/N=C/c1ccccc1C(F)(F)F)c1ccc(O)cc1,11µM*,?,28%,?,?
COc1ccc(CC(=O)NCc2ccco2)cc1OC,0%,8%,28%,-2%,0%
COC(=O)C1=NN(C(=O)c2cccc(Br)c2)C(O)(c2ccc(Cl)cc2)C1 (configuration not stated),11µM*,-1%,/,-4%,4%
CCn1c(CN2CCN(C)CC2)nc2cc(NC(=O)c3cc(OC)c(OC)c(OC)c3)ccc21,-2%,/,/,/,/
COC(=O)c1ccc([C@H]2C=C(C(=O)O)O[C@@H](OCc3ccc(CO)cc3)C2)cc1,-2%,1%,/,0%,3%
O=C(/C=C/Nc1ccc(Oc2ccccc2)cc1)c1ccco1,0.85µM*,0.63µM*,/,0.71µM*,?
Cc1ccc(NC(=O)NNS(=O)(=O)c2ccc(Br)cc2)cc1,-3%,-2%,11%,-1%,3%
Cc1ccc(NC(=O)c2ccc(CSc3nnnn3C)cc2)cc1,4.8µM*,2µM*,8.9µM*,1.6µM*,?
O=S(=O)(c1ccccc1)n1ccc(-c2cnc(-c3ccccc3)s2)n1,15µM*,?,46%,?,?
COc1ccc(C(=O)Nc2cccc(NC(=O)c3cccs3)c2)cc1OC,11µM*,5%,/,8%,-6%
COc1ccc(S(=O)(=O)Nc2cccc(-c3ccc(N4CCCCCC4)nn3)c2)cc1F,5.4µM*,/,/,/,/
Cc1ccc(/C=C/C(=O)Nc2cc(C)on2)cc1,?,2.5µM*,?,4µM*,?
Cc1ccc(Nc2nc3ccccc3s2)c(C)c1,0.6µM*,2µM*,2.5µM*,1.3µM*,2.1µM*
COc1cccc(NC(=O)c2oc3ccccc3c2NC(=O)C2CCCCC2)c1,-7%,/,3%,/,/
Cc1ccc(Nc2nc(-c3cccnc3)cs2)cc1Cl,4.8µM*,25%,/,?,21µM*
O=C(NCCc1ccccc1)c1c(F)cccc1F,17µM*,1.6µM*,/,1.4µM*,?
CCOC(=O)CC(=O)CSc1ncnc2c1nnn2-c1ccc(OC)cc1,?,-4%,-4%,5%,5%
CCOC(=O)c1ccccc1NC(=O)c1ccc2nccnc2c1,-3%,-4%,-5%,1%,-4%
COc1ccccc1CNC(=O)CSc1ncc(S(=O)(=O)c2ccc(C)c(Cl)c2)c(=O)[nH]1,13µM*,/,/,/,/
SMILES,FLuc counter,NPC1 promoter act,SMN2 splice enh,Rab9 promoter act,ELG1 genotox
CCCCCN(C(=O)CCC(=O)OCc1cccc(Br)c1)c1c(N)n(CCCC)c(=O)[nH]c1=O,0%,-4%,/,0%,1%
Cc1nc(-c2cccc(NC(=O)COc3ccc(Cl)cc3)c2)cs1,13µM*,3%,/,-1%,-18%
Cc1c(NC(=O)C(C)OC(=O)/C=C/c2ccc3c(c2)OCO3)c(=O)n(-c2ccccc2)n1C (configuration not stated),15µM*,0%,7%,7%,8%
O=C(Nc1ccc(S(=O)(=O)N2CCCCC2)cc1)c1ccc(F)cc1,-1%,-1%,/,-8%,-16%
COc1ccc(CNC(=S)Nc2cccc(C)c2C)cc1,-3%,-1%,0%,-2%,-1%
N#C/C(=C(/O)c1ccccc1F)c1nc2cc(C(F)(F)F)ccc2s1,?,1%,/,-11%,1%
COc1ccc(/C=C/C(=O)Nc2cc(=O)n(C)c(=O)n2C)cc1,9.5µM*,1%,7%,-1%,13%
COc1ccc(/C=N/NC(=O)c2ccn[nH]2)cc1CSc1ccccn1,11µM*,?,/,?,?
Cc1nn(Cc2c(Cl)cccc2Cl)c(Cl)c1/C=N/NC(=O)c1cccnc1,9.5µM*,13%,14%,?,10%
Cc1ccc(NS(=O)(=O)c2ccc(C(=O)N3CC(C)OC(C)C3)cc2)cc1 (configuration not stated),4%,-1%,/,1%,5%
CCN(C)c1ccc(/C=N\n2nnnc2N)cc1,12µM*,-11%,11µM*,25%,9.2µM*
Cc1ccc2nc(-c3cc(N)cc(N)c3)oc2c1,0.38µM*,?,?,?,7%
O=C(Nc1ccccc1)c1cccc(-c2nnc(-c3ccccc3)o2)c1,-12%,2µM*,1µM*,4µM*,?
Clc1cccc(/C=N/Nc2nc(Cl)nc3ccccc23)c1,4.8µM*,2.8µM*,22µM*,4µM*,?
COCCNC(=O)NC(=O)COC(=O)c1cc([N+](=O)[O-])ccc1Sc1nc(C)cs1,3%,3%,/,-3%,2%
CC(C)c1ccc(/C=N/NC(=O)CC(=O)NC2CCCCC2)cc1,-17%,-1%,/,-3%,6%
Cc1ccc(OCC(=O)OCC(=O)Nc2sccc2C(N)=O)cc1C,-7%,-3%,/,-1%,1%
COc1ccc2c(c1)O[C@@H](c1ccc3c(c1)OCO3)[C@H](OC(=O)N[C@H](C)C1CCCCC1)C2=O,/,/,-1%,/,/
COc1ccc(C(=O)Nc2cccc3ccccc23)cc1,19µM*,?,/,?,13%
O=C(O)c1cccc(-c2nc3ccccc3[nH]2)c1,1.9µM*,?,16µM*,?,-6%
CC(C)Oc1ccc(CNC(=O)CN2C(=O)CCc3cc(S(=O)(=O)N4CCCCC4)ccc32)cc1,-5%,/,/,/,/
Cc1csc(NC(=O)c2ccc(C(=O)Nc3nc(C)cs3)cc2)n1,-8%,5%,/,9%,2%
Cc1ccccc1N1CCN(C(=O)CCN2C(=O)c3ccccc3C2=O)CC1,17µM*,1%,4%,17%,5%
COc1ccccc1S(=O)(=O)Cc1ccc(C(=O)NC2CCCCCC2)o1,0%,-4%,/,-4%,-6%
Nc1cc(C(=O)O)[nH]c(=O)n1,/,/,-7%[9.22 µM],/,/
O=C(Nc1ccc2c(c1)OCCO2)C(=O)NC1CC1,4.8µM*,?,/,2.8µM*,?
O=C(/C=C/c1c(Cl)cccc1Cl)Nc1ccncc1,3µM*,26%,-22%,?,?
Cc1cc(C)nc(NC2=NCC(=O)N2c2cccc(Cl)c2)n1,5%,0%,0%,-5%,-5%
CC(C)c1ccccc1NC(=S)NC(C)c1ccccc1 (configuration not stated),2%,-1%,-17%,-13%,-2%
CCC(=O)Nc1cccc(C2=NOC3(C2)C[C@@H](C(N)=O)N(C(=O)c2cc([N+](=O)[O-])cc([N+](=O)[O-])c2)C3)c1 (some centres not stated),-2%,-3%,/,-6%,2%
